Reference: PubChem BioAssay AID1626 (SRMLSC, 2009)
Screen size: about 220,000 compounds; about 2,000 (0.91%) were called active. About 2% were inconclusive and are not listed. These entries were drawn from the full list. Measured potencies and affinities stand elsewhere. Values without a mark were called inactive. No stated cut-off is given here; in the data, inconclusive means inhibition above about 80% without an active follow-up result; inactive means below that; test concentration not stated here.

Experiment: M. tuberculosis H37Rv growth inhibitors, H37Rv strain (AID 1626);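 further: bacteria incubated seven days before Alamar blue readout; 0% = bacteria only wells and 100% = bacteria with antibiotic wells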
Conditions: stronger effect = higher value, concentration not given here

Row | Compound | inhibition
1 | O=C(Nc1ccccc1)c1ccc(NCc2cccnc2)c(S(=O)(=O)N2CCOCC2)c1 | 1.54%
2 | COc1cc(-c2nc3n(n2)C(c2ccncc2)C(C(N)=O)=C(C)N3)cc(OC)c1OC (stereo not drawn) | -5.67%
3 | COc1cccc(C2=CC(c3cccc(OC)c3OC)n3nnnc3N2)c1 (stereo not drawn) | -6.61%
4 | O=C(COC(=O)c1cc(S(=O)(=O)N2CCCC2)ccc1O)Nc1ccc(S(=O)(=O)N2CCOCC2)cc1 | 1.29%
5 | CN1CCC(N(C)C(=O)c2cc(=O)c3ccccc3o2)CC1 | 18.1%
6 | CCOC(=O)c1sc2nc(CSc3ccccc3)nc(NCCN(C)C)c2c1C | -5.4%
7 | Cc1sc2nc(CSc3ccccc3)nc(N3CCN(C)CC3)c2c1C | 0.24%
8 | CCC(C)NC(=O)c1c(N)n(/N=C/c2cccnc2)c2nc3ccccc3nc12 (stereo not drawn) | 7.17%
9 | CC(C)CNC(=O)c1c(N)n(/N=C/c2ccccn2)c2nc3ccccc3nc12 | -5.94%
10 | Cc1ccc(CSCc2ccc(C(=O)NCC3CCCO3)o2)cc1 (stereo not drawn) | 6.03%
11 | CCOC(=O)c1ccc(NC(=S)N2CCN(c3ccc(N4CCOCC4)nn3)CC2)cc1 | 4.49%
12 | CC(C)C(NC(=O)c1ccccc1)C(=O)NC1=NCCS1 (stereo not drawn) | -2.59%
13 | O=C(Nc1nc2ccccc2s1)c1cc(-c2ccccc2)nn1-c1ccccc1 | -3.23%
14 | CCc1nnc(NC(=O)c2cc(-c3ccccc3)nn2-c2ccccc2)s1 | 19.3%
15 | CC(OC(=O)CCC(=O)c1cccs1)C(=O)Nc1ccc(Cl)cn1 (stereo not drawn) | 2.41%
16 | OC1CCN(c2cc(-c3ccccc3)nc3cc(-c4ccc(F)cc4)nn23)CC1 | 5.18%
17 | Fc1ccc(-c2cc3nc(-c4ccccc4)cc(N4CCOCC4)n3n2)cc1 | 1.89%
18 | O=C(O)C(Oc1ccc2c3c(c(=O)oc2c1)CCC3)c1ccccc1 (stereo not drawn) | -10.3%
19 | Cc1ccc(Nc2nnc(SCC(=O)Nc3ncc(S(=O)(=O)c4ccc([N+](=O)[O-])cc4)s3)s2)cc1 | 0%
20 | Cc1nnc(SCC(=O)Nc2ncc(S(=O)(=O)c3ccc([N+](=O)[O-])cc3)s2)s1 | -0.12%
21 | COc1ccc(OCC(O)CNC(=O)Nc2cc(C)cc(C)c2)cc1 (stereo not drawn) | -16.7%
22 | CCOC(=O)C(Cc1ccccc1)C(=O)Nc1ccccc1C (stereo not drawn) | -5.73%
23 | CCOC(=O)C(Cc1ccccc1)C(=O)Nc1ccc(NC(=O)C(Cc2ccccc2)C(=O)OCC)cc1 (stereo not drawn) | 3.39%
24 | COC(=O)c1cn(NC(=O)Cc2cccc(OC)c2)c(=O)c2ccccc12 | 3.66%

Row | Compound | inhibition
25 | CC1CCN(S(=O)(=O)N2CCC(C(=O)NCc3cccs3)CC2)CC1 | -4.64%
26 | Cc1cc(C(=O)COc2ncnc3sccc23)c(C)n1C | -3.73%
27 | Cc1noc(-c2ccccc2OC(=O)c2ccccc2)n1 | 1.9%
28 | COC(=O)c1cc(Sc2c(Cl)cccc2Cl)ccn1 | 34%
29 | COC(=O)c1ncccc1SC | -0.23%
30 | S=C(NCc1ccco1)Nc1ccc(Br)cc1Cl | 4.87%
31 | O=c1cc(-c2ccccc2)c2ccccc2[nH]1 | -8.75%
32 | O=C(c1c[nH]cc1-c1ccccc1)c1cccc2ccccc12 | -3.22%
33 | COc1ccc(C(CC(=O)Nc2ccccc2OC)n2cccc2)cc1 (stereo not drawn) | 3.19%
34 | CCOC(=O)N1CCN(C(=O)CN(c2ccc(OC)cc2)S(C)(=O)=O)CC1 | -8.65%
35 | CCn1c(=O)c(C(=O)NC(C)C)c(O)c2ccccc21 | 0.51%
36 | O=S(=O)(Nc1ccccc1)c1ccc(-c2csnn2)cc1 | 8.85%
37 | CCN(CC)C(=O)CN(c1cc(Cl)ccc1OC)S(=O)(=O)c1ccc(C)c([N+](=O)[O-])c1 | 4.94%
38 | O=C(COc1ccc(Cl)cc1)NCc1nnc2c3ccccc3c(-c3ccccc3)nn12 | 32.3%
39 | O=C(NCc1nnc2c3ccccc3c(-c3ccccc3)nn12)c1ccccc1Cl | 17.6%
40 | CCn1nc(C(=O)NCCc2ccc(S(N)(=O)=O)cc2)c2ccccc2c1=O | -2.56%
41 | COc1ccc(C(CCN2CCN(c3ccccc3)CC2)c2c(OC)cc(OC)c3c(-c4ccccc4)cc(=O)oc23)cc1 (stereo not drawn) | 6.72%
42 | COc1cc(OC)c2c(-c3ccccc3)cc(=O)oc2c1C(CCN1CCN(c2ccccc2)CC1)c1ccc(N(C)C)cc1 (stereo not drawn) | 13.6%
43 | COc1cc(C(CCN2CCCCC2)c2c(OC)cc(OC)c3c(-c4ccccc4)cc(=O)oc23)cc(OC)c1OC (stereo not drawn) | 10.2%
44 | COc1ccc(C(CCN2CCCC2)c2c(OC)cc(OC)c3c(-c4ccccc4)cc(=O)oc23)cc1 (stereo not drawn) | 64.5%
45 | CC(C)CCn1nnnc1C(C(C)C)N1CCC(C(N)=O)CC1 (stereo not drawn) | -6.25%
46 | CC(/C=C/c1ccco1)=N\NC(=O)c1cc(C)[nH]n1 | -12%
47 | O=C(Nc1ccccc1O)c1cc(S(=O)(=O)N2CCOCC2)ccc1Cl | 6.89%
48 | NNc1nc(-c2ccccc2)cs1 | 4.39%

Row | Compound | inhibition
49 | Fc1ccc(/C=C\c2nccc3c2[nH]c2ccccc23)cc1 | 8.94%
50 | Cc1ccc(/C=C\c2nccc3c2[nH]c2ccccc23)cc1 | 42.1%
51 | Cc1ccc(/C=N/NC(=O)Cn2nnc(N)n2)cc1 | -5.78%
52 | CCC(C)[C@H](NC(=O)NCCC1=CCCCC1)C(=O)OC (stereo partly drawn) | -7.06%
53 | O=C(CSc1ncccn1)N/N=C/c1ccc(OC2CSC2)cc1 | 0.1%
54 | CCc1ccc(-c2nn(-c3cc(Cl)ccc3[N+](=O)[O-])c(=O)c3ccccc23)cc1 | 3.9%
55 | CC(C)=C1SC(N2CCOCC2)=NC1=O | -2.58%
56 | Cc1c(C(=O)O)cccc1N1C(=O)Nc2ccccc2N1O | 5.34%
57 | Cc1ccc(Nc2nc(CSc3n[nH]c(N)n3)cs2)cc1 | 9.31%
58 | Clc1ccc(-c2nnc(CSc3nnc(-c4cccs4)o3)o2)cc1 | 12.5%
59 | c1ccc(-c2nnc(CSc3nnc(-c4cccs4)o3)o2)cc1 | 39.4%
60 | c1ccc(-c2nc(CSc3nnc(-c4cccs4)o3)cs2)cc1 | 2.37%
61 | O=C(Nc1nc(-c2cccc3ccccc23)cs1)c1ccc2c(c1)S(=O)(=O)c1ccccc1C2=O | 4.24%
62 | Cc1cccc(NC(=S)N(Cc2cccs2)Cc2cc3cc(C)ccc3[nH]c2=O)c1 | 8.62%
63 | CC(=O)O/C(=C\c1cn(C(C)=O)c2ccccc12)C(=O)O | 7.86%
64 | COc1cc(-c2nnc(SCC(=O)c3ccccc3)o2)cc(OC)c1OC | -0.24%
65 | CCOC(=O)N1CCN(C(=O)CSc2nnc(Cc3ccccc3)o2)CC1 | 3.59%
66 | COc1cc(OC)cc(-c2nnc(SCC(=O)N3CCCC3)o2)c1 | 14.8%
67 | CCCCN(CCCC)C(=O)CSc1nnc(-c2cc(OC)c(OC)c(OC)c2)o1 | 5.31%
68 | CCOC(=O)CSc1nnc(-c2cccnc2)o1 | -8.92%
69 | O=C(CSc1nnc(COc2ccccc2)o1)N1CCN(c2ccccc2)CC1 | 7.79%
70 | COc1cc(OC)cc(-c2nnc(SCC(=O)N3CCCCC3)o2)c1 | 13.8%
71 | CCOC(=O)CSc1nnc(-c2ccccc2)o1 | 27.1%
72 | Cc1ccc(C)n1-c1c(C(=O)NN)cnn1-c1ccccc1 | -0.22%

Row | Compound | inhibition
73 | C=CCn1c(-c2cccnc2)n[nH]c1=S | 4.66%
74 | O=C1CCC/C(=N\NC(=O)COc2ccc(Cl)cc2)C1 | -2.69%
75 | O=C(Cn1cnc2ccccc2c1=O)Nc1ccccc1N1CCOCC1 | 2.06%
76 | CN1CCN(c2ccccc2NC(=O)c2cc(Br)ccc2Cl)CC1 | 12.3%
77 | COC(=O)C(Cc1ccccc1)NC(=S)NC(=O)c1ccccc1 (stereo not drawn) | 3.22%
78 | CCOC(=O)c1c(C)[nH]c(C)c1C(=O)CSc1nnc(-c2cc(OC)c(OC)c(OC)c2)o1 | -2.95%
79 | COc1cc(-c2nnc(SCC(=O)N3CCCC3)o2)cc(OC)c1OC | -3.99%
80 | COc1ccc(N2CCC(CNC(=O)Nc3cccc(OC)c3)C2)cc1 (stereo not drawn) | 8.56%
81 | COc1ccc(NC(=S)N2C3CCC2CC(NC(=O)NC24CC5CC(CC(C5)C2)C4)C3)c(OC)c1 (stereo not drawn) | 40.3%
82 | CCOCC(=O)Nc1ccc([N+](=O)[O-])cc1C | 4.52%
83 | COc1ccc(CC2(CO)CCN(Cc3cc4ccccc4o3)CC2)cc1 | 5.84%
84 | CC(Sc1ccccc1)C(=O)NN=C1CCCC1 (stereo not drawn) | -0.55%
85 | CC1CCc2nc(NC(=O)CN3CCN(c4ccc(F)cc4)CC3)sc2C1 (stereo not drawn) | 18.4%
86 | COc1ccc(N2CCN(CC(=O)Nc3nnc(-c4ccccc4)s3)CC2)cc1 | 73.3%
87 | CC1CCc2nc(NC(=O)CN3CCOCC3)sc2C1 (stereo not drawn) | 23.3%
88 | CC1CCc2nc(NC(=O)CN3CCN(Cc4ccc5c(c4)OCO5)CC3)sc2C1 (stereo not drawn) | 64.4%
89 | O=C(O)c1ccccc1NC(=S)NC(=O)c1sc2ccccc2c1Cl | -3.63%
90 | CCOC(=O)C(C)Sc1nc(=O)n2ccccc2n1 (stereo not drawn) | -0.38%
91 | Clc1cccc(Cl)c1CSc1nnc(CN2CCOCC2)n1-c1ccccc1 | -7.41%
92 | O=C(O)CCC(=O)Nc1ccc(Br)cc1C(=O)c1ccc(Cl)cc1 | -5.88%
93 | COc1ccccc1COCC(O)CN(Cc1ccco1)Cc1ccccc1O (stereo not drawn) | 11.4%
